From PubChem
Sampled rows, rich in hits. Any-hit rate of the full collection: about 10%.
G9a block – qHTS Assay for Inhibitors of Histone Lysine Methyltransferase G9a | G9a H3K9 monomethylation, AlphaScreen, 2 h | Potency, µM (highest dose often 102 µM), hits mostly inhibitors | 350,000 tested, 8.8% active | AID 504332, 2011; further: nearly all actives have a fitted effect of over 75% in size
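Compounds were preincubated with 20 nM G9a for 15 min, after which biotinylated H3K9 peptide (500 nM) and SAM (20 uM) started a 2 h room-temperature reaction. Monomethylated product was quantified by antibody-based AlphaScreen chemiluminescence.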
BAZ2B inh – qHTS Assay for Inhibitors of BAZ2B | Potency, µM (highest dose often 114 µM), most hits filed as inhibitors | AlphaScreen BAZ2B-H3K14Ac peptide displacement | 360,000 tested, 4.4% active | Bromodomain adjacent to zinc finger domain protein 2B (Homo sapiens), Q9UIF8; further: nearly all actives have a fitted effect of over 60% in size
Target sequence (Q9UIF8 whole entry, looked up, the tested form may be a part): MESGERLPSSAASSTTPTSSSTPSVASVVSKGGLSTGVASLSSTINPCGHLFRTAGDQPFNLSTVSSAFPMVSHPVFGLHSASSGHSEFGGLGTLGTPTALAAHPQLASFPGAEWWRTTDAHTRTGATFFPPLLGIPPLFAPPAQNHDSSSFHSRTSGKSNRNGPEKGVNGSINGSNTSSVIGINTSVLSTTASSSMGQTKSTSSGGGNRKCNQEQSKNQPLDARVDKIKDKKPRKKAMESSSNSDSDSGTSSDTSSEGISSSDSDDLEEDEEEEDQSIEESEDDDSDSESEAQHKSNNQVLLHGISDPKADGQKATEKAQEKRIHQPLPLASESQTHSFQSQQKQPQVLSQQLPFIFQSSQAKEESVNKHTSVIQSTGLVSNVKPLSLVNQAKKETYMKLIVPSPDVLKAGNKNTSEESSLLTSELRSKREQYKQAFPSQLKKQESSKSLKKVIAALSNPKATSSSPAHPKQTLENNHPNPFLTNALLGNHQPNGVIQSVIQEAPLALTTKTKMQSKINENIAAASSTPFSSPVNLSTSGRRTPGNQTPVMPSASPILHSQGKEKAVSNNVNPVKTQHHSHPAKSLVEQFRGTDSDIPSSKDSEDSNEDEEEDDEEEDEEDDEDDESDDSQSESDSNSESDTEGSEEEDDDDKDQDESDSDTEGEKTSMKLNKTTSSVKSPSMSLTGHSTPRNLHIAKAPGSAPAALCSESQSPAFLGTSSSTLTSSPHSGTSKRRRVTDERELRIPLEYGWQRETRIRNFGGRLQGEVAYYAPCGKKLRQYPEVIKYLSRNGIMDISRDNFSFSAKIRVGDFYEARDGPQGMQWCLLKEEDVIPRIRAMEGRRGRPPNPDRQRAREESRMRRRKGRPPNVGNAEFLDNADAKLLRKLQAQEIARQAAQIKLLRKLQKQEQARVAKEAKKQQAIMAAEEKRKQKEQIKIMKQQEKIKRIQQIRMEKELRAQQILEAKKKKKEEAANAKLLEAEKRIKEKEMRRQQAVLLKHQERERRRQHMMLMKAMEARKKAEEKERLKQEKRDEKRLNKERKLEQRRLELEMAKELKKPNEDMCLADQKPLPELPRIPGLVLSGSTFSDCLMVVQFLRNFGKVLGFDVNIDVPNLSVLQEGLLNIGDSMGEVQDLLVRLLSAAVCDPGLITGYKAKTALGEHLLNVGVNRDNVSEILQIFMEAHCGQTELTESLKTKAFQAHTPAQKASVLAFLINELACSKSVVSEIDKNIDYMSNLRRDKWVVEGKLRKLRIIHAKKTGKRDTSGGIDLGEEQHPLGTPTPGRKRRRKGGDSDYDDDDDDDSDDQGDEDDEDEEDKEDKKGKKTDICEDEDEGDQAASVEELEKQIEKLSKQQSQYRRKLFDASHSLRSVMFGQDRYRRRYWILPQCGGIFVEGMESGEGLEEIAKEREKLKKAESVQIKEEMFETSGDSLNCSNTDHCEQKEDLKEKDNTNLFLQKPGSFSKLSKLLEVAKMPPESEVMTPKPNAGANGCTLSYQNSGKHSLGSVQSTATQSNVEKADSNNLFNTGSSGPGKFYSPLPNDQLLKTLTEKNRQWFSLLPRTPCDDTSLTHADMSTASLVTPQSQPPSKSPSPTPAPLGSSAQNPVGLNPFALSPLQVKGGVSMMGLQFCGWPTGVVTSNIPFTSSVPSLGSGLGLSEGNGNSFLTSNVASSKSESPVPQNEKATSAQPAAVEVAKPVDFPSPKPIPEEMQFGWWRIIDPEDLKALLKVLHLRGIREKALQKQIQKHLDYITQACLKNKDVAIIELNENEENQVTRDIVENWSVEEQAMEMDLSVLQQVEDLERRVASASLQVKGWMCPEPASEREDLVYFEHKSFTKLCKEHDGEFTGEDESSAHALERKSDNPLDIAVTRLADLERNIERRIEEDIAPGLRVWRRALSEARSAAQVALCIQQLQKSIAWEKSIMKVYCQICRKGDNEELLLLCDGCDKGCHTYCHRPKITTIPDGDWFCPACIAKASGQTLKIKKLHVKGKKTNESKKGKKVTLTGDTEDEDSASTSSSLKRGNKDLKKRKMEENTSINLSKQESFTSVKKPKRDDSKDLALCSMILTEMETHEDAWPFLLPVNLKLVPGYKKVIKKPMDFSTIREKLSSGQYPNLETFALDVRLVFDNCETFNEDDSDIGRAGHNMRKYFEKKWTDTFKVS
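AlphaScreen displacement: compounds (up to 110uM) incubated 30 min at room temperature with a preformed 50 nM BAZ2B/50 nM biotinylated H3K14Ac peptide complex in PBS pH 7.4 with Tween-20. Donor and acceptor beads at 10 ug/mL final added, 20 min light-protected before reading.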
JMJD2A Tudor inh – qHTS Assay for Inhibitors of JMJD2A-Tudor Domain. Lysine-specific demethylase 4A (Homo sapiens), O75164. AlphaScreen JMJD2A-Tudor / H3K4me3 peptide binding. Potency, µM (series often up to 114 µM), actives largely listed as inhibitors. 390,000 tested, 4.4% active; further: nearly all actives have a fitted effect of over 50% in size
GLS inhibitor – qHTS for Inhibitors of Glutaminase (GLS); GLS enzymatic activity, qHTS titration; Glutaminase kidney isoform, mitochondrial (Homo sapiens), O94925; 410,000 tested, 0.21% active; Potency, µM (series often up to 45.5 µM), actives largely listed as inhibitors
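Glutamate formation by hKGA was monitored fluorometrically using coupled glutamate oxidase, HRP and Amplex Red. Substrate was added as 1 mM L-glutamine solution; incubation was 30 min at RT after an initial read.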
HP1b chromo inh – HTS for Inhibitors of HP1-beta Chromodomain Interactions with Methylated Histone Tails | AlphaScreen HP1-beta / biotin-H3K9me3 peptide binding | Potency, µM (highest dose often 114 µM), usual class: inhibitors | 390,000 tested, 0.56% active | AID 540317, 2011; further: nearly all actives have a fitted effect of over 70% in size
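HP1-beta protein (50 nM final) preincubated 30 min at room temperature with biotinylated H3(1-18)K9me3 peptide (50 nM) in PBS pH 7.4, 0.01% Tween-20, then compound added for 30 min. AlphaScreen streptavidin donor/nickel chelate acceptor beads (10 ug/mL final), 30 min dark, luminescence read.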
A number is an active result; - = inactive; ? = inconclusive; . = not tested or not shown; ! = not confirmed by another sample; [ ] = remark or other dose. The call rests on the fitted dose curve; in most records, active means well fitted curve in the direction sought with a large enough effect; inconclusive means small, poorly fitted or top-dose-only effect, or another doubt; inactive means no such curve, though single readings can be large; an effect the other way counts as inactive or inconclusive.

SMILES	G9a block	BAZ2B inh	JMJD2A Tudor inh	GLS inhibitor	HP1b chromo inh
Cc1cccc(C)c1OCCOCCN1CCN(C)CC1	-	-	13µM!	-	25µM!
Cc1nn(CCCC(=O)N2CCc3ccccc3C2)c(=O)c2cc3sccc3n12	79µM	-	-	-	-
COCc1cc(C)nc2c1C(=O)NC(c1ccc(F)cc1)N2Cc1ccccc1 (centres undefined)	14µM	-	-	-	-
Cc1ccc(S(=O)(=O)CCN2CCC(n3cccc3)CC2)cc1	.	40µM	-	-	-
COc1ccc(CC(=O)Nc2ccc(N3CCCC3)c(C)c2)cc1	8.9µM	?	?	-	?
CC1CCN(CC(=O)N2CCc3ccccc32)CC1	-	-	-	-	-
O=C(COC(=O)/C=C/c1ccco1)NCc1ccc(Cl)cc1	7.9µM	-	-	-	-
NNC(=O)c1snnc1-c1ccccc1	-	-	-	-	-
Fc1cccc(/C=N/n2c(C3CCCCC3)n[nH]c2=S)c1	?	-	-	-	-
COc1ccc(C(=O)NC2CCN(C(=S)NCc3ccco3)CC2)cc1	-	-	-	-	-
Cn1cc(Cl)c(-c2n[nH]c(=S)n2-c2ccccc2)n1	8.91µM	-	6.31µM	-	-
Cc1ccccc1/C=N/n1c(C2CCCCC2)n[nH]c1=S	12.6µM	-	-	?	-
CN/N=C/c1ccc(C#N)cc1	-	-	-	-	-
CCC(CC)C(=O)NCCc1cc2cc(C)c(C)cc2[nH]c1=O	-	-	-	-	-
O=C(Nc1ccc(-c2nc3ccccc3[nH]2)cc1)c1ccco1	?	-	-	-	-
Nc1c(NCCCN2CCOCC2)c2ccccc2oc1=O	-	-	-	-	-
Cc1nc2ccc(NC(=S)N3CCN(c4ccccn4)CC3)cc2nc1C	-	-	-	-	-
CCOc1ccc2cc(C#N)c(SCC(=O)N3CCOCC3)nc2c1	50µM	-	-	-	-
CCOC(=O)C1(Cc2ccccc2C(F)(F)F)CCN(C2CCCC2)CC1	.	-	-	-	-
O=C(O)Cc1c[nH]c2cccc(O)c12	-[12.7 µM]	35.5µM	22.4µM	?	35.5µM
O=C1Nc2ccc(I)cc2/C1=C/c1cc(Br)c(O)c(Br)c1	21.2µM	.	.	.	.
CCOC(=O)c1ccccc1NC(=O)Nc1cc2c(cc1N1CCCCC1)n(C)c(=O)n2C	-	?	-	-	-
Oc1ccc(CN2CCc3ccccc3C2)c2cccnc12	?	5.6µM	10µM	-	-
Cc1cccc(NC(=O)CN2CCCCCC2)c1	14µM	?	20µM	-	50µM
Cc1cccc2cc(/C=N/NC(=O)CN3CCCCC3)c(Cl)nc12	-	-	.	.	.
SMILES	G9a block	BAZ2B inh	JMJD2A Tudor inh	GLS inhibitor	HP1b chromo inh
O=C1C=CC(=O)C(C2=C3C(=O)N(CCc4ccccc4)CC(=O)N3CCC2)=C1	1.3µM	50µM	3.2µM	?	6.3µM
Cc1ccc(C(=O)Nc2nnc(C)s2)cc1	-	-	-	-	-
Oc1ccc(CN2CCCCC2)c2cccnc12	?	3.2µM	8.9µM	-	-
CCCOc1ccc(NCC(=O)Nc2ccc(C)cc2C)cc1	8.9µM	?	?	-	-
CC(C)(C)c1cc[n+](/C(C(=S)Nc2ccccc2F)=C(/[O-])c2ccc3c(c2)OCCO3)cc1	?	35.5µM	?	-	-
COc1ccc(CCNc2ccc(C(CC(N)=O)NC(=O)c3ccc(Br)cc3)cc2[N+](=O)[O-])cc1 (centres undefined)	-	-	-	-	-
O=C(NC(c1ccccc1)c1ccccc1)c1ccccc1	.	.	-	-	-
Cc1nc(NC(=O)C2CC2)sc1C(=O)Nc1ccccc1	.	-	-	-	-
CCN(CC)S(=O)(=O)c1ccc(O)c(NC(=O)c2ccc(N3CCOCC3)c([N+](=O)[O-])c2)c1	7.1µM	-	-	-	?
Cc1ccc(CSc2nc3cc(C(=O)NC4CCCC4)ccc3c(=O)n2Cc2ccccc2)cc1	-	-	-	-	-
CC1=C(/C=C/C(C)=C/C=C/C(C)=C/C(=O)Nc2ccc(O)cc2)C(C)(C)CCC1	13µM!	-	50µM	-	?
COC1=C(Nc2ccc(C)cc2)C(=O)c2ccccc2C1=O	8.91µM	7.94µM	10µM	-	15.8µM
Clc1ccc(-c2nnc3c4ccccc4nc(N4CCOCC4)n23)cc1Cl	.	-	-	-	-
COc1cc(C2Nc3c(F)cccc3C3C=CCC32)cc(Br)c1OC (centres undefined)	.	?	-	-	-
CC1(c2ccccc2)CC(c2ccccc2)=C(C#N)C(=O)N1 (centres undefined)	.	.	-	-	-
Cc1cc(C(C)(C)C)ccc1OCCn1ccnc1	22µM	35µM	14µM	-	?
CN(CC(=O)Nc1cccc(F)c1)C(=O)/C=C/c1cn(Cc2ccccc2)nc1-c1cccnc1	50.1µM	-	-	-	-
COc1ccc(N2CCN(C(=O)c3ccc(SC)cc3OC)CC2)cc1	28µM	-	-	-	-
COc1cc(C(=S)N2CCOCC2)cc(OC)c1OC(=O)Cc1ccc(F)cc1	3.16µM	?	79.4µM	-	?
CCNc1ccc(C(=O)OCC(=O)N(Cc2ccccc2)C(C)(C)C)cc1[N+](=O)[O-]	89.1µM	-	-	-	-
O=C(CN1CCN(Cc2ccccc2)CC1)N/N=C/c1ccco1	-	-	-	-	-
COc1cccc(N2CCN(C(=O)c3cnc4c(-c5ccccc5)c(C)nn4c3C)CC2)c1	-	-	-	-	-
C=CCN(c1ccc(OC)cc1)S(=O)(=O)c1ccc(Cl)c(C(=O)OCC(=O)c2c(N)n(C)c(=O)n(C)c2=O)c1	.	.	-	-	-
Cc1c(C(=O)NNC(=S)Nc2ccc(S(N)(=O)=O)cc2)oc2ccccc12	11.2µM	-	?	-	-
C#CCOCCOCCOCCNc1nc(N2CCN(C(=O)[C@H](C)n3cc(CCC(=O)O)nn3)CC2)nc(N2CCN(C(=O)[C@H](C)n3cc(CCC(=O)O)nn3)CC2)n1	.	.	?	-	-
NC(N)=N[C@@H](CCC(=O)O)C(=O)O	-	.	.	.	.
COc1ccc(S(=O)(=O)Nc2ccccc2)cc1	.	.	-	-	-
CCOc1ccccc1C(=O)N/N=C/c1cccc2cccnc12	-[0.501 µM]	44.7µM	?	-	-
c1ccc(CN2CCC(Nc3nc(-c4cccs4)nc4ccccc34)CC2)cc1	35.5µM	?	?	-	-
